About 360 (30%) of roughly 1,200 compounds were called active. A selection follows. Results with a measured potency or affinity are listed apart. Unmarked numbers belong to inactive results. No rule for the calls is given here.
test: antibacterial activity by ATP level – BacTiter-Glo luminescence, cherry-picked samples, counter-screen, dose response (AID 504843); conditions: bacterial growth; series mostly up to 15 µM; activity change, negative = inhibition: at the top concentration;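 also: growth measured after 8 h incubation at 30 °C; 0% = median of sample compound wells and -100% = antibiotic control wells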

With `CCO[C@@H]1OC(C(=O)O)=C[C@H](C)[C@H]1CCCO` as the compound, how does the “activity change, negative = inhibition” value read?
Its value is -6.26%.

For `O=C(O)C1(C(=O)O)CCC1`, which “activity change, negative = inhibition” value is on record?
The value was -7.92%.

For `Cc1occc1C(=O)NCc1cccc(CNC(=O)c2ccoc2C)c1`, which “activity change, negative = inhibition” value is on record?
The value was -3.57%.

For `O=C(Cn1cc(C(F)(F)F)ccc1=O)OCC(=O)c1ccc[nH]1`, which “activity change, negative = inhibition” value is on record?
Its value is -0.317%.

Which “activity change, negative = inhibition” value does the source give for `COc1ccc(-c2[nH]nc3c2C(c2ccoc2)C(C#N)=C(N)O3)cc1` (stereo not drawn) here?
The value was 10.6%.

Which “activity change, negative = inhibition” value does the source give for `COc1ccccc1N1CCN(C(=O)c2cc3c(=O)n4ccccc4nc3s2)CC1` here?
Its value is 4.25%.

For `COc1ccccc1C(=O)Nc1ccnn1C1CCN(Cc2cnn(C)c2)CC1`, which “activity change, negative = inhibition” value is on record?
The value was -9.99%.

With `N#Cc1ccccc1S(=O)(=O)N1CCN(CC(=O)Nc2ccnn2C2CCCC2)CC1` as the compound, how does the “activity change, negative = inhibition” value read?
The value was 1.24%.

For `C=CCOc1ccccc1CN1CCC(n2nccc2NC(=O)C2CC2)CC1`, which “activity change, negative = inhibition” value is on record?
Its value is -0.759%.

For `COc1ccccc1-c1ccc(=O)n(CC(=O)Nc2ccc(C(=O)N3CCCC3)cc2)n1`, which “activity change, negative = inhibition” value is on record?
The value was -8.64%.

For `C[C@H]1CN([C@@H](C)CO)C(=O)c2cccc(NS(=O)(=O)c3ccc(F)cc3)c2O[C@H]1CN(C)Cc1ccc(Cl)c(Cl)c1`, which “activity change, negative = inhibition” value is on record?
Its value is 21.8%.

With `CNC(=O)CN(c1ccc(C(C)C)cc1)S(C)(=O)=O` as the compound, how does the “activity change, negative = inhibition” value read?
Its value is 0.765%.

For `CC1CCN(C(=O)C2(NC(=O)Nc3cccc(F)c3)CCCCC2)CC1`, which “activity change, negative = inhibition” value is on record?
Its value is 14.5%.

For `CCOc1ccc(NC(=O)c2cccc(OC(=S)N3CCC(C)CC3)c2)cc1`, which “activity change, negative = inhibition” value is on record?
The value was -6.49%.

For `O=C(N[C@@H](Cc1ccccc1)C(=O)NC1CC1)c1ccc(Cl)cc1`, which “activity change, negative = inhibition” value is on record?
Its value is -0.277%.

For `Cc1nc2ccc(C(=O)Nc3ccc4nc[nH]c4c3)cc2[nH]1`, which “activity change, negative = inhibition” value is on record?
The value was 21.4%.

With `CN1C(=O)N(C)C2(c3ccccc3)NC(=O)NC12c1ccccc1` (stereo not drawn) as the compound, how does the “activity change, negative = inhibition” value read?
The value was -6.8%.

For `O=C(CC1SCCNC1=O)Nc1cccc(Cl)c1` (stereo not drawn), which “activity change, negative = inhibition” value is on record?
The value was 7.99%.

Which “activity change, negative = inhibition” value does the source give for `COC(=O)CN1C(=O)N/C(=C/c2ccccc2OC)C1=O` here?
The value was -2.13%.

Which “activity change, negative = inhibition” value does the source give for `Nc1nnc(-c2ccc(F)cc2)s1` here?
The value was -6.94%.

With `O=C(CSc1nnc(-c2ccncc2)s1)Nc1ccc(Cl)c(C(=O)O)c1` as the compound, how does the “activity change, negative = inhibition” value read?
The value was 19.2%.

Which “activity change, negative = inhibition” value does the source give for `CC(C)c1nnc(NC(=O)CCS(=O)(=O)Cc2ccccc2)s1` here?
The value was -6.44%.

For `O=C(COc1ccc2c3c(c(=O)oc2c1)CCCC3)NCc1ccncc1`, which “activity change, negative = inhibition” value is on record?
The value was -29.5%.

Which “activity change, negative = inhibition” value does the source give for `O=C(O)CCC(=O)Nc1sc2c(c1C(=O)Nc1cccc3ccccc13)CCCCC2` here?
The value was 0.5%.

With `Cc1onc(C(=O)NCc2ccc(F)cc2)c1[N+](=O)[O-]` as the compound, how does the “activity change, negative = inhibition” value read?
Its value is 2.68%.

With `O=C(NCc1ccc(Cl)cc1)c1cccc(NC2=NC3CS(=O)(=O)CC3S2)c1` (stereo not drawn) as the compound, how does the “activity change, negative = inhibition” value read?
Its value is 8.12%.

With `COc1ccc2c3c(c(=O)oc2c1OCC(N)=O)CCCC3` as the compound, how does the “activity change, negative = inhibition” value read?
The value was -17.5%.

Which “activity change, negative = inhibition” value does the source give for `O=C(COc1ccc2c3c(c(=O)oc2c1)CCCC3)NCC(O)c1ccccc1` (stereo not drawn) here?
Its value is -8.59%.

Which “activity change, negative = inhibition” value does the source give for `Cc1ccc2c(CC(=O)Nc3ccc(N4CCN(C)CC4)cc3C)coc2c1` here?
Its value is 20.9%.

With `CCOCCCNC(=S)NCCNc1nc2ccc(C)cc2cc1C#N` as the compound, how does the “activity change, negative = inhibition” value read?
The value was 5.71%.

Which “activity change, negative = inhibition” value does the source give for `COc1cc(C(=O)NC(c2ccccc2)c2ccccc2)cc(OC)c1C` here?
Its value is -4.22%.

With `O=C(Cn1c(=O)n(-c2ccc(F)cc2)c(=O)c2sccc21)NC1CCCCC1` as the compound, how does the “activity change, negative = inhibition” value read?
Its value is -1.56%.

For `O=C(NNc1ncnc2c1cnn2-c1ccccc1)c1cccs1`, which “activity change, negative = inhibition” value is on record?
The value was -12.2%.

With `CC(C)S(=O)(=O)C1=NSC2=NC(=O)/C(=C\c3ccc(-c4cccc(C(=O)O)c4)o3)C(=N)N21` as the compound, how does the “activity change, negative = inhibition” value read?
The value was 6.02%.

Which “activity change, negative = inhibition” value does the source give for `CCc1nc2cc3sc(CC)nc3cc2s1` here?
The value was -14%.

For `O=C(CCNc1n[nH]c(=O)[nH]c1=O)N1CCCCC1`, which “activity change, negative = inhibition” value is on record?
Its value is 12.4%.

Which “activity change, negative = inhibition” value does the source give for `C(=N\n1cncn1)/c1ccc(N2CCOCC2)cc1` here?
Its value is -9.77%.

Which “activity change, negative = inhibition” value does the source give for `Cc1cnc(C(=O)OCC(=O)c2ccc(-c3ccccc3)cc2)cn1` here?
Its value is -0.804%.

Which “activity change, negative = inhibition” value does the source give for `CN(C(=O)COC(=O)c1cccc(S(=O)(=O)N2CCOCC2)c1)C1CCS(=O)(=O)C1` (stereo not drawn) here?
Its value is -2.99%.

Which “activity change, negative = inhibition” value does the source give for `O=C(OCC(=O)N1CCCC1=O)c1cccc(S(=O)(=O)N2CCOCC2)c1` here?
Its value is 1.48%.

For `Cc1ccc(C(=O)N/C(=C\c2cn(S(=O)(=O)N(C)C)c3ccccc23)C(=O)NCCCN2CCOCC2)cc1`, which “activity change, negative = inhibition” value is on record?
Its value is 1.64%.

Which “activity change, negative = inhibition” value does the source give for `COc1ccc(C)cc1S(=O)(=O)N(CC(=O)NC1CCCC1)c1ccc(F)cc1` here?
The value was 10.7%.

Which “activity change, negative = inhibition” value does the source give for `COc1ccc(S(=O)(=O)N2CCN(CC(=O)Nc3c(C)n[nH]c3C)CC2)cc1OC` here?
The value was 22.9%.

Which “activity change, negative = inhibition” value does the source give for `COc1cc(CNCc2ccccn2)ccc1OCc1c(Cl)cccc1Cl` here?
Its value is 1.71%.

Which “activity change, negative = inhibition” value does the source give for `Cc1nn(-c2ccccc2)c(Cl)c1/C=N/NC(=O)c1ccccc1NS(=O)(=O)c1cccs1` here?
The value was 11.3%.

With `CCOC(=O)c1c(NC(=O)C2C3C=CC(C3)C2C(=O)O)sc2c1CCC(C)C2` (stereo not drawn) as the compound, how does the “activity change, negative = inhibition” value read?
Its value is -13%.

For `COc1ccc(S(=O)(=O)N2CCC(C(=O)N3CCN(C)CC3)CC2)cc1Cl`, which “activity change, negative = inhibition” value is on record?
The value was -12.6%.

With `COc1ccc(OC)c(S(=O)(=O)N2CCC(C(=O)NC3CC3)CC2)c1` as the compound, how does the “activity change, negative = inhibition” value read?
The value was 9.45%.

For `COc1cccc(C(=O)N(CN2CCCC2=O)c2cccc(Cl)c2)c1OC`, which “activity change, negative = inhibition” value is on record?
The value was -0.914%.

With `COc1ccc(S(=O)(=O)NCCSCc2ccco2)cc1Cl` as the compound, how does the “activity change, negative = inhibition” value read?
The value was -3.17%.

For `NS(=O)(=O)c1cc(C(=O)O)c(NCc2ccco2)cc1Cl`, which “activity change, negative = inhibition” value is on record?
Its value is 9.75%.

Which “activity change, negative = inhibition” value does the source give for `CS(=O)(=O)c1ccc([C@@H](O)[C@@H](CF)NC(=O)C(Cl)Cl)cc1` here?
Its value is -13.5%.

For `CCC[C@@H]1C[C@@H](C(=O)N[C@H]([C@@H](C)O)[C@H]2O[C@H](SC)[C@H](O)[C@@H](O)C2O)N(C)C1` (stereo partly drawn), which “activity change, negative = inhibition” value is on record?
The value was -11.7%.

For `O=C(O)CCc1ccc(-c2cccs2)o1`, which “activity change, negative = inhibition” value is on record?
Its value is 5.51%.

Which “activity change, negative = inhibition” value does the source give for `c1ccc(CC2=NCCN2)cc1` here?
Its value is -0.359%.

With `Cc1ccc2[nH]c(=O)c(CNS(=O)(=O)c3ccccc3)c(-c3ccccc3)c2c1` as the compound, how does the “activity change, negative = inhibition” value read?
The value was 17.9%.

Which “activity change, negative = inhibition” value does the source give for `Cc1ccccc1Nc1nnc(C)c(=O)[nH]1` here?
The value was 10.6%.

With `Cc1cccc(-c2onc3ccc(C4(C)OCCO4)cc23)c1` as the compound, how does the “activity change, negative = inhibition” value read?
Its value is 11.3%.

With `COc1ccc(/C=N/NC(=O)COc2cc(C)cc(C)c2)cc1COC(C)=O` as the compound, how does the “activity change, negative = inhibition” value read?
Its value is 1.36%.

With `Cc1ccc(NC(=O)CSc2nccn2C)cc1F` as the compound, how does the “activity change, negative = inhibition” value read?
Its value is -13.7%.

With `CCn1c(SCC(=O)NC2CCCCC2)nnc1-c1cccnc1` as the compound, how does the “activity change, negative = inhibition” value read?
The value was 9.43%.

For `Cc1ccc(N2CC(C(=O)Nc3cc(C(F)(F)F)ccc3N3CCCC3)CC2=O)cc1` (stereo not drawn), which “activity change, negative = inhibition” value is on record?
The value was -1.85%.

For `CCOCCCNC(=O)C(c1ccc(C)cc1)N(Cc1cccs1)C(=O)c1ccccc1O` (stereo not drawn), which “activity change, negative = inhibition” value is on record?
Its value is -28.2%.

Which “activity change, negative = inhibition” value does the source give for `COc1ccc(OC)c(C(=O)CSc2nnc(-c3cccs3)o2)c1` here?
The value was 12.4%.

For `O=C(Nc1ccc(C(=O)O)cc1)/C(=C\C=C\c1ccccc1)NC(=O)c1ccccc1Br`, which “activity change, negative = inhibition” value is on record?
The value was -18.5%.

With `Cc1noc(NS(=O)(=O)c2ccc(NC(=O)c3ccoc3C)cc2)c1C` as the compound, how does the “activity change, negative = inhibition” value read?
Its value is 19.2%.

With `O=C(O)c1ccn(COc2ccc(Br)cc2)n1` as the compound, how does the “activity change, negative = inhibition” value read?
The value was 5.36%.

With `Cc1ccc(NC(=O)c2cc(N3C(=O)C4CC=CCC4C3=O)ccc2N2CCOCC2)cc1Cl` (stereo not drawn) as the compound, how does the “activity change, negative = inhibition” value read?
Its value is 0.728%.

Source: PubChem BioAssay AID504843 (Broad Institute, 2011)
